# In PubChem BioAssay AID1159580 (chemical genetic matrix, 2015):
# Screen size: about 5,500 compounds; about 2,000 (36%) were called active. Another 18% or so got no clear call; they are omitted. This is one part of the list. Unmarked numbers belong to inactive results. Rule as the data show it: active = normalized growth mostly below about 0.91 (no sharp cut-off); inconclusive = no clear call, values can overlap the other calls; inactive = mostly above about 0.92.
# Assay: chemical genetic growth profiling, strain panel (AID 1159580);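 also: tested at 20 µM; growth read once vehicle control cultures reached saturation at 30 °C; 1 = growth at the plate median or of vehicle wells; lower values mean less growth of the strain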
# Settings: growth OD
smiles,measurement,setting,value
CCN(CC)CCOc1ccc(/C(=C(\Cl)c2ccccc2)c2ccccc2)cc1,normalized growth,"S. cerevisiae deletion strains, locus YKL009W, strain mrt4, active compounds read low",0.917
same,normalized growth,"S. cerevisiae deletion strains, locus YKL068W, active compounds read low",1.01
same,normalized growth,"S. cerevisiae deletion strains, locus YKL160W, strain elf1, active compounds read low",0.195 (active)
same,normalized growth,"S. cerevisiae deletion strains, locus YKL190W, strain CNB1, active compounds read low",0.0469 (active)
same,normalized growth,"S. cerevisiae deletion strains, locus YKR001C, strain vps1, active compounds read low",0.0607 (active)
same,normalized growth,"S. cerevisiae deletion strains, locus YKR026C, strain gcn3, active compounds read low",0.209 (active)
same,normalized growth,"S. cerevisiae deletion strains, locus YKR091W, strain srl3, active compounds read low",0.171 (active)
same,normalized growth,"S. cerevisiae deletion strains, locus YLL001W, strain dnm1, active compounds read low",0.108 (active)
same,normalized growth,"S. cerevisiae deletion strains, locus YLL026W, active compounds read low",0.0855 (active)
same,normalized growth,"S. cerevisiae deletion strains, locus YLL041C, strain sdh2, active compounds read low",0.129 (active)
same,normalized growth,"S. cerevisiae deletion strains, locus YLR027C, strain aat2, active compounds read low",0.093 (active)
same,normalized growth,"S. cerevisiae deletion strains, locus YLR039C, strain RIC1, active compounds read low",0.099 (active)
same,normalized growth,"S. cerevisiae deletion strains, locus YLR058C, strain SHM2, active compounds read low",0.0491 (active)
same,normalized growth,"S. cerevisiae deletion strains, locus YLR102C, strain apc9, active compounds read low",0.0621 (active)
same,normalized growth,"S. cerevisiae deletion strains, locus YLR113W, strain HOG1, active compounds read low",0.925
same,normalized growth,"S. cerevisiae deletion strains, locus YLR221C, strain rsa3, active compounds read low",0.104 (active)
same,normalized growth,"S. cerevisiae deletion strains, locus YLR258W, strain gsy2, active compounds read low",0.0916 (active)
same,normalized growth,"S. cerevisiae deletion strains, locus YLR262C, strain YPT6 (second series), active compounds read low",0.933
same,normalized growth,"S. cerevisiae deletion strains, locus YLR262C, strain YPT6, active compounds read low",0.1 (active)
same,normalized growth,"S. cerevisiae deletion strains, locus YLR268W, strain sec22, active compounds read low",0.0697 (active)
same,normalized growth,"S. cerevisiae deletion strains, locus YLR320W, strain mms22, active compounds read low",0.182 (active)
same,normalized growth,"S. cerevisiae deletion strains, locus YLR330W, strain CHS5, active compounds read low",0.0524 (active)
same,normalized growth,"S. cerevisiae deletion strains, locus YLR342W, strain FKS1 (second series), active compounds read low",0.066 (active)
same,normalized growth,"S. cerevisiae deletion strains, locus YLR342W, strain FKS1, active compounds read low",0.156 (active)
same,normalized growth,"S. cerevisiae deletion strains, locus YLR357W, strain rsc2, active compounds read low",0.175 (active)
same,normalized growth,"S. cerevisiae deletion strains, locus YLR370C, strain arc18, active compounds read low",0.0727 (active)
same,normalized growth,"S. cerevisiae deletion strains, locus YLR371W, strain rom2, active compounds read low",0.0621 (active)
same,normalized growth,"S. cerevisiae deletion strains, locus YLR384C, strain iki3, active compounds read low",0.714 (active)
same,normalized growth,"S. cerevisiae deletion strains, locus YLR418C, strain cdc73, active compounds read low",0.0928 (active)
same,normalized growth,"S. cerevisiae deletion strains, locus YML016C, strain PPZ1, active compounds read low",0.0474 (active)
same,normalized growth,"S. cerevisiae deletion strains, locus YML032C, strain rad52, active compounds read low",0.0749 (active)
same,normalized growth,"S. cerevisiae deletion strains, locus YML120C, strain ndi1, active compounds read low",0.121 (active)
same,normalized growth,"S. cerevisiae deletion strains, locus YML124C, strain tub3, active compounds read low",0.0612 (active)
same,normalized growth,"S. cerevisiae deletion strains, locus YMR058W, strain fet3, active compounds read low",0.0872 (active)
same,normalized growth,"S. cerevisiae deletion strains, locus YMR078C, strain ctf18, active compounds read low",0.0745 (active)
same,normalized growth,"S. cerevisiae deletion strains, locus YMR125W, strain sto1, active compounds read low",0.17 (active)
same,normalized growth,"S. cerevisiae deletion strains, locus YMR129W, active compounds read low",0.129 (active)
same,normalized growth,"S. cerevisiae deletion strains, locus YMR205C, strain PFK2, active compounds read low",0.145 (active)
same,normalized growth,"S. cerevisiae deletion strains, locus YMR223W, strain ubp8, active compounds read low",0.0648 (active)
same,normalized growth,"S. cerevisiae deletion strains, locus YMR231W, strain pep5, active compounds read low",0.0748 (active)
same,normalized growth,"S. cerevisiae deletion strains, locus YMR263W, strain SAP30, active compounds read low",0.0606 (active)
same,normalized growth,"S. cerevisiae deletion strains, locus YMR307W, strain GAS1, active compounds read low",0.123 (active)
same,normalized growth,"S. cerevisiae deletion strains, locus YNL067W, strain RPL9B, active compounds read low",0.0497 (active)
same,normalized growth,"S. cerevisiae deletion strains, locus YNL071W, strain lat1, active compounds read low",0.14 (active)
same,normalized growth,"S. cerevisiae deletion strains, locus YNL128W, strain TEP1, active compounds read low",0.0656 (active)
same,normalized growth,"S. cerevisiae deletion strains, locus YNL183C, strain NPR1, active compounds read low",0.92
same,normalized growth,"S. cerevisiae deletion strains, locus YNL209W, strain ssb2, active compounds read low",0.126 (active)
same,normalized growth,"S. cerevisiae deletion strains, locus YNL233W, strain BNI4, active compounds read low",0.057 (active)
same,normalized growth,"S. cerevisiae deletion strains, locus YNL248C, strain rpa49, active compounds read low",0.191 (active)
same,normalized growth,"S. cerevisiae deletion strains, locus YNL250W, strain rad50, active compounds read low",0.922
same,normalized growth,"S. cerevisiae deletion strains, locus YNL271C, strain bni1, active compounds read low",0.962
same,normalized growth,"S. cerevisiae deletion strains, locus YNL298W, strain CLA4, active compounds read low",0.914
same,normalized growth,"S. cerevisiae deletion strains, locus YNL307C, strain MCK1, active compounds read low",0.0652 (active)
same,normalized growth,"S. cerevisiae deletion strains, locus YNL322C, strain KRE1 (second series), active compounds read low",1.02
same,normalized growth,"S. cerevisiae deletion strains, locus YNL322C, strain KRE1, active compounds read low",0.0484 (active)
same,normalized growth,"S. cerevisiae deletion strains, locus YNR049C, strain mso1, active compounds read low",0.0907 (active)
same,normalized growth,"S. cerevisiae deletion strains, locus YNR052C, strain pop2, active compounds read low",0.0587 (active)
same,normalized growth,"S. cerevisiae deletion strains, locus YOL006C, strain TOP1, active compounds read low",0.117 (active)
same,normalized growth,"S. cerevisiae deletion strains, locus YOL147C, strain pex11, active compounds read low",0.0607 (active)
same,normalized growth,"S. cerevisiae deletion strains, locus YOR001W, strain rrp6, active compounds read low",0.337 (active)
same,normalized growth,"S. cerevisiae deletion strains, locus YOR061W, strain CKA2, active compounds read low",0.0462 (active)
same,normalized growth,"S. cerevisiae deletion strains, locus YOR069W, strain VPS5, active compounds read low",0.0488 (active)
same,normalized growth,"S. cerevisiae deletion strains, locus YOR070C, strain gyp1, active compounds read low",0.0639 (active)
same,normalized growth,"S. cerevisiae deletion strains, locus YOR080W, strain dia2, active compounds read low",0.289 (active)
same,normalized growth,"S. cerevisiae deletion strains, locus YOR083W, strain WHI5, active compounds read low",0.102 (active)
same,normalized growth,"S. cerevisiae deletion strains, locus YOR106W, strain vam3, active compounds read low",0.0804 (active)
same,normalized growth,"S. cerevisiae deletion strains, locus YOR136W, strain idh2, active compounds read low",0.0748 (active)
same,normalized growth,"S. cerevisiae deletion strains, locus YOR144C, strain elg1, active compounds read low",0.0617 (active)
same,normalized growth,"S. cerevisiae deletion strains, locus YOR184W, strain ser1, active compounds read low",0.0757 (active)
same,normalized growth,"S. cerevisiae deletion strains, locus YOR231W, strain MKK1, active compounds read low",0.946
same,normalized growth,"S. cerevisiae deletion strains, locus YOR265W, strain rbl2, active compounds read low",0.0762 (active)
same,normalized growth,"S. cerevisiae deletion strains, locus YOR270C, strain vph1, active compounds read low",0.0899 (active)
same,normalized growth,"S. cerevisiae deletion strains, locus YOR290C, strain snf2, active compounds read low",0.112 (active)
same,normalized growth,"S. cerevisiae deletion strains, locus YOR316C, strain cot1, active compounds read low",0.0599 (active)
same,normalized growth,"S. cerevisiae deletion strains, locus YPL051W, strain arl3, active compounds read low",0.303 (active)
same,normalized growth,"S. cerevisiae deletion strains, locus YPL055C, strain LGE1, active compounds read low",0.0709 (active)
same,normalized growth,"S. cerevisiae deletion strains, locus YPL078C, strain atp4, active compounds read low",0.232 (active)
same,normalized growth,"S. cerevisiae deletion strains, locus YPL106C, strain sse1, active compounds read low",0.136 (active)
same,normalized growth,"S. cerevisiae deletion strains, locus YPL240C, strain hsp82, active compounds read low",0.0981 (active)
same,normalized growth,"S. cerevisiae deletion strains, locus YPL241C, strain CIN2, active compounds read low",0.0508 (active)
same,normalized growth,"S. cerevisiae deletion strains, locus YPL256C, strain CLN2, active compounds read low",0.939
same,normalized growth,"S. cerevisiae deletion strains, locus YPR119W, strain clb2, active compounds read low",0.067 (active)
same,normalized growth,"S. cerevisiae deletion strains, locus YPR141C, strain kar3, active compounds read low",1.03
same,normalized growth,"S. cerevisiae deletion strains, locus YPR163C, strain tif3, active compounds read low",0.0698 (active)
same,normalized growth,"S. cerevisiae deletion strains, locus YPR167C, strain met16, active compounds read low",0.0645 (active)
same,normalized growth,"S. cerevisiae deletion strains, strain wtn01, active compounds read low",0.0644 (active)
same,normalized growth,"S. cerevisiae strains, strain wild type, active compounds read low",0.0486 (active)
